Experimental data reported in the supplement of paper PMC10849652.
Targets with a hit are over-represented here; the source holds about 8,800 in all. About 0.5% of all pairs of compound and target were hits. Values without a mark were called inactive.

Assays:
Assay in all cases: log2 fold change, soluble protein after heating vs DMSO (PISA); higher = thermal stabilisation; K562 lysate, 10 uM; active = over 0.2 and 3.5 SD of the protein, either way, in both replicates (recomputed)
erlotinib = compound: C#Cc1cccc(Nc2ncnc3cc(OCCOC)c(OCCOC)cc23)c1 [erlotinib]
In short: (§1)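 Dounce homogenisation of K562 pellets in PBS pH 7.4 with 1 mM MgCl2 produced a crude extract, used at 1 mg/mL protein. Exposure to 10 μM compound lasted 30 min, and aliquots were then heated for 3 min across 48°C-58°C, pooled and brought to 0.5% NP-40 at 4°C. The supernatant after 21,000xg for 90 min was quantified by TMTpro 16plex LC-MS/MS with channel sums equalised. Duplicate values are given as log-two fold change in thermal stability relative to solvent controls.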

[1] = compound: C/C(=N\NC(=O)C1=CC(=CC=C1)S(=O)(=O)N2CCOCC2)/C3=C(C=CC(=C3)Cl)O
In short: as §1

[2] = compound: C1=CC(=CC=C1C2=NC3=C(N2)C=C(C=C3)C(=O)N)OC4=CC=C(C=C4)Cl
In short: as §1

[3] = compound: C1=CC2=C(C=CC(=C2)/C=C\3/C(=O)NC(=NCC4=CC=CS4)S3)N=C1
In short: as §1

[4] = compound: C1=CC2=NC=CN=C2C=C1/C=C/3\C(=O)NC(=O)S3
In short: as §1

[5] = compound: C1=CC=C(C=C1)C2=NC(=C(N2)C3=CC=NC=C3)C4=CC(=C(C=C4)Cl)O
In short: as §1

[6] = compound: C1=CC=C2C(=C1)C3=NNC4=CC=CC(=C43)C2=O
In short: as §1

IRAK-1-4 Inhibitor I = compound: C1COCCN1CCN2C3=CC=CC=C3N=C2NC(=O)C4=CC(=CC=C4)[N+](=O)[O-] [IRAK-1-4 Inhibitor I]
In short: as §1

[7] = compound: C1CCN(C1)C(=O)NC2=CC=CC(=C2)NC3=NC=C(C(=N3)NCCC4=CN=CN4)Br
In short: as §1

[8] = compound: C1CN(CCC1(CC2=CC=C(C=C2)Cl)N)C3=NC=NC4=C3C=CN4
In short: as §1

Chain of UniProt Q6AI12 (Q6AI12 whole entry, looked up): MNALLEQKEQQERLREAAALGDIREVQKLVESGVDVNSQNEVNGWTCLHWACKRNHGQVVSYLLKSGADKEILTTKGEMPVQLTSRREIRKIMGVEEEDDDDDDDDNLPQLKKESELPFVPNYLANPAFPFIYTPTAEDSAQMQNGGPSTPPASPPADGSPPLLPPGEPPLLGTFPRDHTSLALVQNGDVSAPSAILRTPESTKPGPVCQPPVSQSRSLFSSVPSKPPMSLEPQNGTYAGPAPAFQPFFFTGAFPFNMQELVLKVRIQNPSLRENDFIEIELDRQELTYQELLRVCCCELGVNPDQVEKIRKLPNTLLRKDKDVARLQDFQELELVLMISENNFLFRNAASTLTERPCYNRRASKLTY
Chain of UniProt O14617 (O14617 whole entry, looked up): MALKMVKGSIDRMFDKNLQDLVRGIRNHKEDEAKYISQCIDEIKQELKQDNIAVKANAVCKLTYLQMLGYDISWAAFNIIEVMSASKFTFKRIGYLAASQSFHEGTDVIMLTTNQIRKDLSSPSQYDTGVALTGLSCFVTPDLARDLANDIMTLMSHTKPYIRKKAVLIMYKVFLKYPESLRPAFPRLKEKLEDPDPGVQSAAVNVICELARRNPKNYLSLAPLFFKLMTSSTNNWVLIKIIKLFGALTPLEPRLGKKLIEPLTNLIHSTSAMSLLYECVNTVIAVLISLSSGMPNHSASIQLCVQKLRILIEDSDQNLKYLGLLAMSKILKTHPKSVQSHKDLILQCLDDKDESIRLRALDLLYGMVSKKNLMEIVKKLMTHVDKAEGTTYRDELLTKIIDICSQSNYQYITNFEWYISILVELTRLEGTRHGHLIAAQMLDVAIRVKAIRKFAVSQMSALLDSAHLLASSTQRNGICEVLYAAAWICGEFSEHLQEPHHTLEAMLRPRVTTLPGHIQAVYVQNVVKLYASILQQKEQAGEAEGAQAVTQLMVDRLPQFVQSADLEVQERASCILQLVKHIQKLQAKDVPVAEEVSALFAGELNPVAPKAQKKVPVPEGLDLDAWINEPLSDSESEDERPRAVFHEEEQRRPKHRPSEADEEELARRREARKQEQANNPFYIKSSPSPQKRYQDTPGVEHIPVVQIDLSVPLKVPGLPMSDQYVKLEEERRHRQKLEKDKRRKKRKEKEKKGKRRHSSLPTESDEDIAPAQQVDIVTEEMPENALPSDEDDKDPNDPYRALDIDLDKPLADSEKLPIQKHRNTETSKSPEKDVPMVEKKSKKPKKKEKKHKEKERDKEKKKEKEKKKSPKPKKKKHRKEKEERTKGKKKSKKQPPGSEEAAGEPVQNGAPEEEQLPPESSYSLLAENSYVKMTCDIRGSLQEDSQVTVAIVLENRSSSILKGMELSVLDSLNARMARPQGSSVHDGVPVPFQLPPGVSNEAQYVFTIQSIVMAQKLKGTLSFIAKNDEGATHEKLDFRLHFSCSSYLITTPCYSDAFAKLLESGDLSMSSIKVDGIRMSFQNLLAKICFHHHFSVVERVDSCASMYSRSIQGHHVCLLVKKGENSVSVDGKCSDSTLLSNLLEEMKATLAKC
Chain of UniProt Q9NXR5 (Q9NXR5 whole entry, looked up): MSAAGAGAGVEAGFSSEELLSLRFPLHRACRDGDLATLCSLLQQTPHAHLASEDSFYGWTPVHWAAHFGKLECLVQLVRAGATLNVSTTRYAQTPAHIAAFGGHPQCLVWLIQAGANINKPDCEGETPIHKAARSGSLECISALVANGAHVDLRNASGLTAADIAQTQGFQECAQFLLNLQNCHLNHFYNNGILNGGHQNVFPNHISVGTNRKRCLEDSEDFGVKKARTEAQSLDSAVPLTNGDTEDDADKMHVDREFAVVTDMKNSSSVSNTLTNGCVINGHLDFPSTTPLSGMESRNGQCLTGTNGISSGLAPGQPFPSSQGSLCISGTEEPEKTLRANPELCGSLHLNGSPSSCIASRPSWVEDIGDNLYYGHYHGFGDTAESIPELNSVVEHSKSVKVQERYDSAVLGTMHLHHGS
Chain of UniProt Q13155 (Q13155 whole entry, looked up): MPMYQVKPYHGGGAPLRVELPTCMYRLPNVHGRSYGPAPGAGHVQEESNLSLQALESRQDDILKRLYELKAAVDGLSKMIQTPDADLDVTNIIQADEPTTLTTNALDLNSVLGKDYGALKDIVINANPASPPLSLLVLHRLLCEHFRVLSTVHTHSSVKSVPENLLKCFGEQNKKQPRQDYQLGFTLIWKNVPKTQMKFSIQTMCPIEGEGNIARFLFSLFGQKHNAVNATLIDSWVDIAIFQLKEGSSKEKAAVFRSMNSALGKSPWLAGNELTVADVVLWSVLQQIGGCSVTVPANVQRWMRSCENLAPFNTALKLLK
Chain of UniProt Q13686 (Q13686 whole entry, looked up): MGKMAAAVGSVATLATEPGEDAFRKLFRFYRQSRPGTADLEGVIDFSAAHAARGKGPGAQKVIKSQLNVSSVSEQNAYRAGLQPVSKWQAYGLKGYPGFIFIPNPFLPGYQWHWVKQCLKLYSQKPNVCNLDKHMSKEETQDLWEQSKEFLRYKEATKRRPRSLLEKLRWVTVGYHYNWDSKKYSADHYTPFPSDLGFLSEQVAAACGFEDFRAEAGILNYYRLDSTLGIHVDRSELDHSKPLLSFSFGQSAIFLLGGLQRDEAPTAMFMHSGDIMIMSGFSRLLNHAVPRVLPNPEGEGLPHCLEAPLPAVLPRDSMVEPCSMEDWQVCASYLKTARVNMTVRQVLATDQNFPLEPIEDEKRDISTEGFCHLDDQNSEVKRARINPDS
Chain of UniProt O15120 (O15120 whole entry, looked up): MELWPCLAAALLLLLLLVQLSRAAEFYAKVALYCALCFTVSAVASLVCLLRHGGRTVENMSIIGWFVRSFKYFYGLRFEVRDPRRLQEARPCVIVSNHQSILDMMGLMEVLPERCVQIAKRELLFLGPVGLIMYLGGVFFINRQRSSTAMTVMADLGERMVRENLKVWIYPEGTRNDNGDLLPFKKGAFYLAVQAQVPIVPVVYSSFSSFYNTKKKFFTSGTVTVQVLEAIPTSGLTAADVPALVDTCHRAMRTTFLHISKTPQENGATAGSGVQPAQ
Chain of UniProt Q9Y303 (Q9Y303 whole entry, looked up): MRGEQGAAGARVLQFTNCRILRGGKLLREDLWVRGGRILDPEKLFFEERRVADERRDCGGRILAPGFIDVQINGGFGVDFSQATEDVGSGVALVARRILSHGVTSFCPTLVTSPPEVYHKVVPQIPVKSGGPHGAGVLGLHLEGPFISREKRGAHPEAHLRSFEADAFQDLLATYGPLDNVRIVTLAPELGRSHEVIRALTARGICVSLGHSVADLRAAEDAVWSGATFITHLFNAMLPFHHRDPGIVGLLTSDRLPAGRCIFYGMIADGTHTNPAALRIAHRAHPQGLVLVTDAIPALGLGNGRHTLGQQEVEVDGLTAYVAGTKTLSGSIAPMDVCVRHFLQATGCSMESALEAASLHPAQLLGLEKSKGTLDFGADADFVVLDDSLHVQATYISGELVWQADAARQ
Chain of UniProt Q2VPB7 (Q2VPB7 whole entry, looked up): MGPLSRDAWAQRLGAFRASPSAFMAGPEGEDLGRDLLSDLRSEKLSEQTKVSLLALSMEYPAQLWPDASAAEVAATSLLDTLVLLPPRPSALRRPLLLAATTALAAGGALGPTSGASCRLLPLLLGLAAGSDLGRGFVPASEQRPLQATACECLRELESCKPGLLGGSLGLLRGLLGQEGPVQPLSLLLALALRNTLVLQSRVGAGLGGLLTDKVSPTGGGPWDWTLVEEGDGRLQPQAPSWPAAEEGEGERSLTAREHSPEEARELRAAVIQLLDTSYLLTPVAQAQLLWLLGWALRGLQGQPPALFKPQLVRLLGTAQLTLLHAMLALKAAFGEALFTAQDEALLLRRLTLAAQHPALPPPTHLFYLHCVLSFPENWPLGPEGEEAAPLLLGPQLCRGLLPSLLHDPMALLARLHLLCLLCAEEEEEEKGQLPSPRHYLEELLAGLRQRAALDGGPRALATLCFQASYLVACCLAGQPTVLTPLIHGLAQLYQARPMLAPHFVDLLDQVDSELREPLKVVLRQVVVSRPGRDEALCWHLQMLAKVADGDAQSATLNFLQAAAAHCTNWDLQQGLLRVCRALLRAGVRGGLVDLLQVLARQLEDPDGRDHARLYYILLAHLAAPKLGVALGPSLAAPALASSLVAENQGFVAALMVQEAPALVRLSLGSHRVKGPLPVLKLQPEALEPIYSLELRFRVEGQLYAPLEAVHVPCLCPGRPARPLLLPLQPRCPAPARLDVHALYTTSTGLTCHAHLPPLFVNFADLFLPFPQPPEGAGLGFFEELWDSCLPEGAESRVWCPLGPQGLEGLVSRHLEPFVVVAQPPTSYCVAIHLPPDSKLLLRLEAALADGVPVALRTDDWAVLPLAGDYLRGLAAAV
Chain of UniProt Q3SXY8 (Q3SXY8 whole entry, looked up): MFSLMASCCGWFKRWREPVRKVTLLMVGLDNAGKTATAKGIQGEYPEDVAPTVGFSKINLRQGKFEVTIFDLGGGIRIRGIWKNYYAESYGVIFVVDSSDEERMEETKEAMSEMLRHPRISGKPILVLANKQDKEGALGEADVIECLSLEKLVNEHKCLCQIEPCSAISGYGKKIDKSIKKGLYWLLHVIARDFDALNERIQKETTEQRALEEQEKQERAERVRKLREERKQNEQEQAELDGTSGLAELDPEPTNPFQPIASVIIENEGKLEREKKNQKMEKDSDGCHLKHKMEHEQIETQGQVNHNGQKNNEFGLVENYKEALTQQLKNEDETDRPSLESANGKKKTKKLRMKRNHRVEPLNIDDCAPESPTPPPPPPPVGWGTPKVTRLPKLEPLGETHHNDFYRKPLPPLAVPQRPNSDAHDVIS
Chain of UniProt P14621 (P14621 whole entry, looked up): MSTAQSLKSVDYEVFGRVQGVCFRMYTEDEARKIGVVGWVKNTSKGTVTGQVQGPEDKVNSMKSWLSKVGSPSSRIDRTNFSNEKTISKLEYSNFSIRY
Chain of UniProt Q9BT30 (Q9BT30 whole entry, looked up): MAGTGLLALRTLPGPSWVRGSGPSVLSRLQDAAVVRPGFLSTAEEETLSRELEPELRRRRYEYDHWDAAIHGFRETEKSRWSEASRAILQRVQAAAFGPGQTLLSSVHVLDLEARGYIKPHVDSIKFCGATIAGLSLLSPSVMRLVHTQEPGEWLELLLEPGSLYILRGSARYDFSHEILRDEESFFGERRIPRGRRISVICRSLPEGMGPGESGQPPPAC

| Target | log2 fold change (erlotinib) | log2 fold change [1] | log2 fold change [2] | log2 fold change [3] | log2 fold change [4] | log2 fold change [5] | log2 fold change [6] | log2 fold change (IRAK-1-4 Inhibitor I) | log2 fold change [7] | log2 fold change [8] |
| --- | --- | --- | --- | --- | --- | --- | --- | --- | --- | --- |
| ANKRD10 (UniProt Q9NXR5) | 0.023 | 0.045 | -0.041 | 0.009 | 0.055 | 0.012 | -0.066 | -0.059 |  |  |
| ALKBH1 (UniProt Q13686) | 0.033 | -0.042 | -0.02 | 0.052 |  | 0.024 | -0.022 | -0.11 | 0.211 | 0.041 |
| ABHD13 (UniProt Q7L211) |  | 0.015 |  | 0.021 | 0.011 |  | -0.071 |  | 0.176 | 0.04 |
| AP3D1 isoform 2 (UniProt O14617) | 0.029 | -0.082 | -0.15 | -0.162 |  |  | -0.026 |  |  |  |
| ABI1 isoform 6 (UniProt Q8IZP0) |  |  |  |  |  |  |  |  | -0.167 | 0.213 |
| ARHGEF2 (UniProt V9GYF0) |  | -0.056 |  | -0.125 |  | 0.012 | 0.078 | 0.062 | -0.009 | -0.058 |
| APEX1 (UniProt P27695) | 0.026 | 0.011 | -0.011 | 0.016 | 0 | 0.004 | -0.072 | -0.007 | 0 | 0.003 |
| AGPAT2 (UniProt O15120) | -0.032 | -0.064 | 0.013 | 0.245 |  | -0.114 | 0.024 | -0.027 | -0.038 | 0.069 |
| ACTG1 (UniProt K7EM38) |  |  |  |  |  |  |  |  | -0.162 | -0.155 |
| AMDHD2 (UniProt Q9Y303) |  | -0.527 (active) |  | 0.212 |  |  | -0.391 |  |  |  |
| AFF4 (UniProt Q9UHB7) | -0.003 | -0.152 | 0.007 | -0.063 | 0.021 | 0.048 | 0.003 | -0.031 | 0.032 | 0.016 |
| ABRACL (UniProt Q9P1F3) | -0.013 |  | 0.056 |  | 0.103 |  |  |  |  |  |
| ASNS (UniProt P08243) | 0.024 | 0.067 | -0.019 | -0.007 | 0.017 | -0.023 | -0.018 | 0.011 | 0.016 | 0.038 |
| ANKRD52 (UniProt Q8NB46) | 0.056 | -0.288 | 0.026 | -0.011 | 0.021 | 0.013 | -0.092 | 0.051 | 0.008 | 0.072 |
| ARL13B (UniProt Q3SXY8) | 0.043 | 0.06 | -0.195 | -0.039 | 0.118 | -0.033 | 0.094 | 0.038 |  |  |
| ALKBH7 (UniProt Q9BT30) | -0.169 |  | -0.02 |  |  | 0 |  | -0.04 | -0.033 | 0.027 |
| ALDH3A1 (UniProt P30838) | 0.147 |  | 0.257 |  |  | 0.147 |  | 0.059 |  |  |
| AP5B1 (UniProt Q2VPB7) | 0.006 |  | -0.05 |  | -0.069 | 0.014 |  | 0.03 | 0.073 | 0.046 |
| AIMP2 isoform 2 (UniProt Q13155) |  |  |  |  | 0.056 | 0.061 |  | 0.006 |  |  |
| ACYP2 (UniProt P14621) | -0.057 | 0.256 | 0.007 | -0.176 | 0.002 | -0.049 | -0.185 | -0.011 |  |  |
| ANKRD40 (UniProt Q6AI12) | 0.085 | -0.269 | 0.093 | -0.143 | 0.232 | 0.065 | -0.163 | -0.091 | 0.296 | 0.203 |
| ARHGAP21 (UniProt Q5T5U3) | -0.013 | -0.182 | -0.025 | -0.098 | -0.214 | -0.018 | -0.137 | 0.056 | -0.118 | -0.018 |
